HTT aggregate – reduces HttQ103-GFP aggregates in PC12 cells; PC12 HttQ103-GFP aggregates, Acumen cytometry, 40 h; Potency, µM (series often up to 46.1 µM), for inactives: at the top dose activity change, negative = inhibition, usual class: inhibitors; actives 1.1% (n = 220,000); AID 1688; also: potency is read from the fitted curve at half-maximal effect; % is scaled to controls: 0 for no effect and ±100 for the full control effect; nearly all actives have a fitted effect of over 60% in size
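Huntingtin Q103 exon 1–GFP aggregates in induced PC12 cells (100 nM tebufenozide) were quantified by cytometry from lysates, with compounds dosed in titration.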
IMPase Li inh – cell-permeable IMPase inhibitors with lithium potentiation; CHO-M1 cells, IP1 TR-FRET (IP-One), carbachol + lithium; Potency, µM (highest dose often 59.4 µM), for inactives: at the highest dose activity, negative = IMPase inhibition, hits mostly inhibitors; actives 0.35% (n = 210,000); AID 1457;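 also: IP1 builds up when IMPase is blocked and the TR-FRET signal falls; potency is read from the fitted curve at half-maximal effect; plate controls were basal vehicle for no effect and high inhibitor control for full effect; nearly all actives have a fitted effect of over 50% in size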
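IP1 accumulation measured by competitive TR-FRET in lysed CHO-M1 cells after 30 min compound exposure at 37C, with a small lithium addition to potentiate weak responses. Hill-equation AC50 from ratio and donor-channel data.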
IMPase cell inh – cell-permeable inhibitors of inositol monophosphatase (IMPase); inhibition (IP1 accumulation), % at 46.1 µM; P97697; CHO-M1 cells, IP1 accumulation, HTRF TR-FRET ratio; 120,000 tested, under 10 active; active = well fitted curve in the direction sought with a large enough effect in the signal ratio, not every such curve was filed as active; inconclusive = small, poorly fitted or top-dose-only effect, or a change in a side signal; inactive = no such curve, though single readings can be large or run the other way; the % refers to the signal ratio;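 also: cells stimulated with carbachol in lithium chloride buffer; plate controls were DMSO basal wells for no effect and reference inhibitor wells for full effect; higher means more IMPase inhibition seen as more IP1 and lower FRET ratio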
Target sequence (P97697 whole entry, looked up): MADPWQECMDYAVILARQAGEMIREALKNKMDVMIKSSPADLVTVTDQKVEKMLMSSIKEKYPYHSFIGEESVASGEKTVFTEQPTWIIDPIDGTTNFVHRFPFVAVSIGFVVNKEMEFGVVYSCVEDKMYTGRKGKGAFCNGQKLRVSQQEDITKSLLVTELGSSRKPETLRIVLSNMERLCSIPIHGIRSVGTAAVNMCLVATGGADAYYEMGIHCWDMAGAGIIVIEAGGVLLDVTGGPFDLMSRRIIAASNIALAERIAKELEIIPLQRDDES
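In this qHTS, compounds (final up to 46 uM) act on CHO-M1 cells that are then activated through the M1 receptor with carbachol, in pH 7.4 buffer containing 50 mM LiCl, for 30 min. IP1 accumulation is quantified by the IP-One immunoassay.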
PNC assembly inh – inhibitors of perinucleolar compartment assembly; PC3M PTB-GFP, PNC prevalence imaging, 16 h; stronger effect = lower value; activity change (PNC), negative = inhibition, % at 10 µM; actives 3.1% (n = 140,000);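 active = readout at or below -70, meaning at least 70% loss of cells showing the perinucleolar compartment, a nuclear body marking cancer cells; inconclusive = readout between -30 and a set limit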;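 also: plate controls were DMSO wells for no effect and camptothecin positive control wells for full effect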
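Read-out is percentage of cells bearing a perinucleolar compartment, from automated 20x imaging of fixed, Hoechst-stained PC3M PTB-GFP cells. Cells were seeded 4 h, then exposed 16 h to compound (23 nl of library stock) in duplicate plates.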
NPSR antag – neuropeptide S receptor (human) antagonism, cAMP | Q6W5P4 | CHO-NPSR cells, cAMP TR-FRET, antagonist mode | Potency, µM (series often up to 38.3 µM), without a hit: at the highest dose activity change, negative = inhibition, usual class: inhibitors | actives 1% (n = 220,000) | AID 1461; also: potency is read from the fitted curve at half-maximal effect; % is scaled to controls: 0 for no effect and ±100 for the full control effect; nearly all actives have a fitted effect of over 50% in size
Target sequence (Q6W5P4 whole entry, looked up): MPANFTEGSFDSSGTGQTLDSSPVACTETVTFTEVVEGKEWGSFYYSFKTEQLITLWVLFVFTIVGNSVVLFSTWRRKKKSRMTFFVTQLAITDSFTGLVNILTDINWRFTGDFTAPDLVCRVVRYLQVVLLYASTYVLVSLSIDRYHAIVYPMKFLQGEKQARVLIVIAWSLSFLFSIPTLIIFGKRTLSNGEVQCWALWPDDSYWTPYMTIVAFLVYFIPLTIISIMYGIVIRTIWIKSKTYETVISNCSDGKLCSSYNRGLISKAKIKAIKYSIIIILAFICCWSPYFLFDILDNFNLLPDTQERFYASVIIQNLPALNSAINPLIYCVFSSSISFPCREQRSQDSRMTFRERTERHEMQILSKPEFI
HTT cytoprotect – cytoprotection in Huntington HTT-Q103 PC12 cell model | PC12 HTT-Q103 induced, cytoprotection, ATP luminescence, 40 h | Potency, µM (top dose mostly 56.4 µM), inactives show cytoprotection (ATP increase), hits mostly activators | actives 0.14% (n = 230,000) | AID 1471; also: potency is read from the fitted curve at half-maximal effect; % of control where 0% means no effect; nearly all actives have a fitted effect of over 45% in size
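Rat PC12, Q103 Htt exon1-GFP fusion, ecdysone promoter; tebufenozide inducer 100 nM final; compound titration; qHTS, 1500 cells/well; ATPlite luminescent read.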
* hit, by the source's call; [ ] = another dose, or the depositor's remark. Sampled rows, rich in hits. Any-hit rate of the full collection: about 3.4%. Unless noted, calls follow the shape of the dose curve; as a rule, active = well fitted curve in the direction sought with a large enough effect; inconclusive = small, poorly fitted or top-dose-only effect, or another doubt; inactive = no such curve, though single readings can be large; an effect the other way counts as inactive or inconclusive.

For CC(=O)/C=C\c1cn(-c2ncc(C(F)(F)F)cc2Cl)c2ccccc12 the results were HTT aggregate inconclusive, IMPase Li inh 5.0%[38.3 µM], IMPase cell inh 5.4[1.84 µM], PNC assembly inh -124.4*, NPSR antag inconclusive and HTT cytoprotect -3.9%[10 µM].
Screening Cn1nnnc1SC1CC(=O)N(c2ccccc2)C1=O (stereo not drawn) returned HTT aggregate inconclusive, IMPase Li inh 4.1%, NPSR antag 5.8% and HTT cytoprotect 5.6%[10 µM].
CCOc1nc(-c2ccc(Cl)cc2)nc2ccccc12 was read as HTT aggregate -9.8%, IMPase Li inh 11.9%, PNC assembly inh 25.0, NPSR antag -0.5% and HTT cytoprotect -36.4%[0.074 µM].
Cc1ccc2nc3cc([N+](=O)[O-])cc([N+](=O)[O-])c3cc2c1 was read as HTT aggregate inconclusive, IMPase Li inh 8.5% and NPSR antag 7.94µM*.
`Cc1occc1-c1nnc(SCC(=O)O)n1-c1ccccc1` gave HTT aggregate 4.3%[9.22 µM], NPSR antag 9.4% and HTT cytoprotect -13.9%[10 µM].
COc1ccc(N)c2c1C(=O)c1ccccc1C2=O was read as HTT aggregate -12.9%, IMPase Li inh 20.4%, PNC assembly inh 6.6, NPSR antag 12.6µM* and HTT cytoprotect 24.6%[10 µM].
For C/C(=N\NC(=O)C(c1ccccc1)c1ccccc1)c1ccccn1 the results were HTT aggregate -0.3%, IMPase Li inh 0.2%, PNC assembly inh -80.6* and NPSR antag -16.5%.
Cc1nc(NC(=O)CSc2nc3cccnc3n2C2CCCCC2)sc1C was read as HTT aggregate -2.2%, IMPase Li inh -29.3%[38.3 µM], IMPase cell inh -4.6, PNC assembly inh -124.9*, NPSR antag -4.4%[46.1 µM] and HTT cytoprotect -26.6%[10 µM].
`NC(=O)C1=CN([C@@H]2O[C@@H](COP(=O)(O)OP(=O)(O)OC[C@@H]3O[C@H](n4cnc5c(N)ncnc54)[C@@H](OP(=O)(O)O)[C@@H]3O)[C@H](O)[C@@H]2O)C=CC1` gave IMPase cell inh 4.7 and HTT cytoprotect -16.4%[1.9 µM].
Screening Cc1ccc(CNC(=O)C2(CC(C)C)C=CCN2C(=O)c2ccccc2)o1 (stereo not drawn) returned IMPase Li inh -5.0% and HTT cytoprotect 19.2%.
`CN(C)CCNC(=O)/C(=C/c1ccc(-c2ccc(Cl)cc2Cl)o1)NC(=O)c1ccccc1` gave HTT aggregate 35.5µM*, IMPase Li inh 16.7%, PNC assembly inh 16.0 and NPSR antag inconclusive.
O=C(OCC(=O)N1CCN(C(=O)c2ccco2)CC1)c1cc(-c2ccc(Cl)c(Cl)c2Cl)nc2ccccc12 was read as HTT aggregate 1.2%[9.22 µM], IMPase Li inh 10.7%[38.3 µM], IMPase cell inh 1.7, PNC assembly inh -7.3, NPSR antag 10µM* and HTT cytoprotect -61.3%.
Screening CCCOC1(C(F)(F)F)NC(=O)N(c2ccc(Cl)cc2)C1=O (stereo not drawn) returned IMPase cell inh -5.4.
`c1cc2c(cc1-c1cnc3n1CCC3)OCCO2` gave HTT aggregate 25.1µM*, IMPase Li inh 3.3%[38.3 µM], IMPase cell inh -4.9, PNC assembly inh 27.6, NPSR antag -4.9%[46.1 µM] and HTT cytoprotect 26.3%.
Cc1nc2c(-c3ccc(Cl)cc3)c(C)[nH]n2c(=O)c1Cc1ccccc1 was read as HTT aggregate 10µM*, IMPase Li inh 8.9%, NPSR antag -42.9% and HTT cytoprotect -123.0%.
For Cc1cccc(Oc2ncnc3oc(-c4ccccc4)cc23)c1C the results were HTT aggregate 6.2%, IMPase Li inh 15.6%, IMPase cell inh 1.2, PNC assembly inh 7.5, NPSR antag -24.9%[46.1 µM] and HTT cytoprotect 14.2%[10 µM].
`Cc1ccc(C(C)C)c(OCc2ccc(C(=O)N/N=C/c3cccc(O)c3O)cc2)c1` gave HTT aggregate -11.2%, IMPase Li inh 16.2%, PNC assembly inh 0.5, NPSR antag 10µM* and HTT cytoprotect 7.0%[0.074 µM].
Screening Cc1nn(Cc2ccccc2Cl)c(C)c1N returned HTT aggregate 3.5%, IMPase Li inh 7.8%[38.3 µM], IMPase cell inh 9.0, PNC assembly inh 81.9, NPSR antag -6.6%[46.1 µM] and HTT cytoprotect -0.8%.
Screening Cc1cccc(CNc2ncncc2-c2cccnc2)c1 returned IMPase Li inh 8.2% and HTT cytoprotect -13.7%.
Screening N#Cc1nc(COc2cccc(Cl)c2)oc1NCCc1ccccc1 returned IMPase cell inh -0.6.
`c1ccc(C[n+]2cccc3c4ccccc4ccc32)cc1` gave HTT aggregate 28.2µM*, IMPase Li inh 25.1%[38.3 µM], IMPase cell inh 15.7, PNC assembly inh 30.3, NPSR antag 3.1%[46.1 µM] and HTT cytoprotect -64.7%.
`O=C(NN1C(=O)C2C3CCC(O3)C2C1=O)c1ccc(Cl)cc1` (stereo not drawn) gave HTT aggregate -7.5%, IMPase Li inh -14.1%, PNC assembly inh -14.9 and NPSR antag -1.9%.
`Cc1nn(Cc2ccccc2)c(C)c1N` gave HTT aggregate -7.9%, IMPase Li inh -7.7%, PNC assembly inh -90.3* and NPSR antag 9.5%.
Screening O=C(Nc1nccs1)c1ccccc1[N+](=O)[O-] returned HTT aggregate -16.9%, IMPase Li inh -7.2%, IMPase cell inh -1.4, PNC assembly inh -14.6, NPSR antag 16.0% and HTT cytoprotect 3.2%[10 µM].
`COc1ccc(CC(=O)Nc2oc(-c3ccccc3)c(-c3ccccc3)c2C#N)cc1OC` gave HTT aggregate inconclusive, IMPase Li inh 11.8%, IMPase cell inh 1.2, PNC assembly inh -100.0*, NPSR antag 4.7%[46.1 µM] and HTT cytoprotect 10.1%[10 µM].
Screening CCC(C)/C(C)=N/NC(=O)c1ccc(COc2ccc(Cl)c(C)c2)cc1 (stereo not drawn) returned HTT aggregate 0.3%, IMPase Li inh 7.3%, PNC assembly inh -134.0*, NPSR antag -21.4% and HTT cytoprotect -0.9%[10 µM].
Screening COc1ccc(OC)c2c1C(=O)C(Cl)=C(Cl)C2=O returned HTT aggregate inconclusive, NPSR antag 6.31µM* and HTT cytoprotect -92.5%[10 µM].
Screening S=c1[nH]nc(Nc2cccc3ccccc23)s1 returned HTT aggregate 3.6%[9.22 µM], NPSR antag 14.8% and HTT cytoprotect 36.8%[10 µM].
For Cc1nnc(SCC2=C(C(=O)O)N3C(=O)C(NC(=O)Cn4cnnn4)[C@@H]3SC2)s1 (stereo partly drawn) the results were IMPase Li inh -5.8%.
